About 2,000 (36%) of roughly 5,500 compounds were called active. Roughly 18% stayed inconclusive and do not appear here. Cut-off read from the data, not from the text of the source: active = normalized growth mostly below about 0.91 (no sharp cut-off); inconclusive = no clear call, values can overlap the other calls; inactive = mostly above about 0.92. Some of the results follow.
Test: chemical genetic growth profiling, strain panel (AID 1159580);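 note: tested at 20 µM; growth read once vehicle control cultures reached saturation at 30 °C; 1 = growth at the plate median or of vehicle wells; lower values mean less growth of the strain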
Conditions: growth OD

Measured: normalized growth

CN(C)CCOC(=O)C(c1ccccc1)C1(O)CCCC1 (centres undefined)
inactive: S. cerevisiae deletion strains, locus YJR075W, strain HOC1, hits give low values 1.01 | S. cerevisiae deletion strains, locus YKL009W, strain mrt4, hits give low values 1.02 | S. cerevisiae deletion strains, locus YKL068W, hits give low values 1.01 | S. cerevisiae deletion strains, locus YKL085W, strain MDH1 (second series), hits give low values 1.04 | S. cerevisiae deletion strains, locus YKL085W, strain MDH1, hits give low values 1.04 | S. cerevisiae deletion strains, locus YKL160W, strain elf1, hits give low values 0.988 | S. cerevisiae deletion strains, locus YKR001C, strain vps1, hits give low values 1.03 | S. cerevisiae deletion strains, locus YKR026C, strain gcn3, hits give low values 0.973 | S. cerevisiae deletion strains, locus YKR091W, strain srl3, hits give low values 0.982 | S. cerevisiae deletion strains, locus YLL001W, strain dnm1, hits give low values 0.957 | S. cerevisiae deletion strains, locus YLL026W, hits give low values 0.985 | S. cerevisiae deletion strains, locus YLL041C, strain sdh2, hits give low values 0.99 | S. cerevisiae deletion strains, locus YLR027C, strain aat2, hits give low values 0.985 | S. cerevisiae deletion strains, locus YLR039C, strain RIC1, hits give low values 1.04 | S. cerevisiae deletion strains, locus YLR058C, strain SHM2, hits give low values 1.01 | S. cerevisiae deletion strains, locus YLR102C, strain apc9, hits give low values 1 | S. cerevisiae deletion strains, locus YLR113W, strain HOG1, hits give low values 1.01 | S. cerevisiae deletion strains, locus YLR221C, strain rsa3, hits give low values 1.03 | S. cerevisiae deletion strains, locus YLR258W, strain gsy2, hits give low values 1.01 | S. cerevisiae deletion strains, locus YLR262C, strain YPT6 (second series), hits give low values 0.995 | S. cerevisiae deletion strains, locus YLR262C, strain YPT6, hits give low values 1.05 | S. cerevisiae deletion strains, locus YLR268W, strain sec22, hits give low values 1.01 | S. cerevisiae deletion strains, locus YLR320W, strain mms22, hits give low values 1.02 | S. cerevisiae deletion strains, locus YLR330W, strain CHS5, hits give low values 1 | S. cerevisiae deletion strains, locus YLR342W, strain FKS1 (second series), hits give low values 0.999 | S. cerevisiae deletion strains, locus YLR342W, strain FKS1, hits give low values 0.958 | S. cerevisiae deletion strains, locus YLR357W, strain rsc2, hits give low values 0.962 | S. cerevisiae deletion strains, locus YLR370C, strain arc18, hits give low values 0.995 | S. cerevisiae deletion strains, locus YLR371W, strain rom2, hits give low values 1.01 | S. cerevisiae deletion strains, locus YLR384C, strain iki3, hits give low values 0.985 | S. cerevisiae deletion strains, locus YLR418C, strain cdc73, hits give low values 1.05 | S. cerevisiae deletion strains, locus YML016C, strain PPZ1, hits give low values 1 | S. cerevisiae deletion strains, locus YML032C, strain rad52, hits give low values 1 | S. cerevisiae deletion strains, locus YML120C, strain ndi1, hits give low values 0.988 | S. cerevisiae deletion strains, locus YML124C, strain tub3, hits give low values 1.01 | S. cerevisiae deletion strains, locus YMR058W, strain fet3, hits give low values 0.991 | S. cerevisiae deletion strains, locus YMR078C, strain ctf18, hits give low values 1.03 | S. cerevisiae deletion strains, locus YMR125W, strain sto1, hits give low values 0.989 | S. cerevisiae deletion strains, locus YMR129W, hits give low values 0.986 | S. cerevisiae deletion strains, locus YMR205C, strain PFK2, hits give low values 0.993 | S. cerevisiae deletion strains, locus YMR223W, strain ubp8, hits give low values 1.02 | S. cerevisiae deletion strains, locus YMR231W, strain pep5, hits give low values 0.975 | S. cerevisiae deletion strains, locus YMR307W, strain GAS1, hits give low values 1.06 | S. cerevisiae deletion strains, locus YNL067W, strain RPL9B, hits give low values 1.02 | S. cerevisiae deletion strains, locus YNL071W, strain lat1, hits give low values 1.01 | S. cerevisiae deletion strains, locus YNL153C, strain GIM3, hits give low values 1.01 | S. cerevisiae deletion strains, locus YNL183C, strain NPR1, hits give low values 0.944 | S. cerevisiae deletion strains, locus YNL209W, strain ssb2, hits give low values 1.02 | S. cerevisiae deletion strains, locus YNL233W, strain BNI4, hits give low values 1.01 | S. cerevisiae deletion strains, locus YNL248C, strain rpa49, hits give low values 1.03 | S. cerevisiae deletion strains, locus YNL250W, strain rad50, hits give low values 1.01 | S. cerevisiae deletion strains, locus YNL271C, strain bni1, hits give low values 1.02 | S. cerevisiae deletion strains, locus YNL298W, strain CLA4, hits give low values 1.03 | S. cerevisiae deletion strains, locus YNL307C, strain MCK1, hits give low values 1.02 | S. cerevisiae deletion strains, locus YNL322C, strain KRE1 (second series), hits give low values 0.985 | S. cerevisiae deletion strains, locus YNL322C, strain KRE1, hits give low values 0.982 | S. cerevisiae deletion strains, locus YNR049C, strain mso1, hits give low values 0.987 | S. cerevisiae deletion strains, locus YNR052C, strain pop2, hits give low values 1.01 | S. cerevisiae deletion strains, locus YOL006C, strain TOP1, hits give low values 1.04 | S. cerevisiae deletion strains, locus YOL012C, strain htz1 1.15 | S. cerevisiae deletion strains, locus YOL147C, strain pex11, hits give low values 1.01 | S. cerevisiae deletion strains, locus YOR001W, strain rrp6, hits give low values 0.97 | S. cerevisiae deletion strains, locus YOR061W, strain CKA2, hits give low values 1.01 | S. cerevisiae deletion strains, locus YOR069W, strain VPS5, hits give low values 1.01 | S. cerevisiae deletion strains, locus YOR070C, strain gyp1, hits give low values 0.997 | S. cerevisiae deletion strains, locus YOR080W, strain dia2, hits give low values 0.981 | S. cerevisiae deletion strains, locus YOR083W, strain WHI5, hits give low values 0.952 | S. cerevisiae deletion strains, locus YOR106W, strain vam3, hits give low values 0.993 | S. cerevisiae deletion strains, locus YOR136W, strain idh2, hits give low values 1.02 | S. cerevisiae deletion strains, locus YOR144C, strain elg1, hits give low values 1.01 | S. cerevisiae deletion strains, locus YOR184W, strain ser1, hits give low values 1.02 | S. cerevisiae deletion strains, locus YOR231W, strain MKK1, hits give low values 0.997 | S. cerevisiae deletion strains, locus YOR265W, strain rbl2, hits give low values 0.998 | S. cerevisiae deletion strains, locus YOR270C, strain vph1, hits give low values 0.957 | S. cerevisiae deletion strains, locus YOR290C, strain snf2, hits give low values 1.02 | S. cerevisiae deletion strains, locus YOR316C, strain cot1, hits give low values 1.02 | S. cerevisiae deletion strains, locus YPL051W, strain arl3, hits give low values 1.02 | S. cerevisiae deletion strains, locus YPL055C, strain LGE1, hits give low values 1.01 | S. cerevisiae deletion strains, locus YPL078C, strain atp4, hits give low values 0.961 | S. cerevisiae deletion strains, locus YPL106C, strain sse1, hits give low values 1.01 | S. cerevisiae deletion strains, locus YPL240C, strain hsp82, hits give low values 1.01 | S. cerevisiae deletion strains, locus YPL241C, strain CIN2, hits give low values 0.988 | S. cerevisiae deletion strains, locus YPL256C, strain CLN2, hits give low values 0.984 | S. cerevisiae deletion strains, locus YPR119W, strain clb2, hits give low values 1.01 | S. cerevisiae deletion strains, locus YPR141C, strain kar3, hits give low values 1.03 | S. cerevisiae deletion strains, locus YPR163C, strain tif3, hits give low values 1.02 | S. cerevisiae deletion strains, locus YPR167C, strain met16, hits give low values 1.01 | S. cerevisiae deletion strains, strain wtn01, hits give low values 1.01 | S. cerevisiae strains, strain wild type, hits give low values 1

Reference: PubChem BioAssay AID1159580 (chemical genetic matrix, 2015)
